The record followed here is ChEMBL document CHEMBL3988442, “University of Dundee, Small-Polar-MMV Screening Library” (2021).

Set-up in all cases: scale not given: direction of the effect not stated beside the values
Test [1] concerns the target Protein translocase subunit SecA (Escherichia coli (strain K12)) (UniProt P10408). The test can be described thus: Assay to Identify E. coli SecA ATPase Inhibitors. It counts as functional. The following applies: 30 µM.
Test [2] addresses T1, Ubiquitin-activating enzyme e1, putative (Leishmania donovani (strain BPK282A1)) (UniProt E9BSI1).
T1 sequence (whole entry): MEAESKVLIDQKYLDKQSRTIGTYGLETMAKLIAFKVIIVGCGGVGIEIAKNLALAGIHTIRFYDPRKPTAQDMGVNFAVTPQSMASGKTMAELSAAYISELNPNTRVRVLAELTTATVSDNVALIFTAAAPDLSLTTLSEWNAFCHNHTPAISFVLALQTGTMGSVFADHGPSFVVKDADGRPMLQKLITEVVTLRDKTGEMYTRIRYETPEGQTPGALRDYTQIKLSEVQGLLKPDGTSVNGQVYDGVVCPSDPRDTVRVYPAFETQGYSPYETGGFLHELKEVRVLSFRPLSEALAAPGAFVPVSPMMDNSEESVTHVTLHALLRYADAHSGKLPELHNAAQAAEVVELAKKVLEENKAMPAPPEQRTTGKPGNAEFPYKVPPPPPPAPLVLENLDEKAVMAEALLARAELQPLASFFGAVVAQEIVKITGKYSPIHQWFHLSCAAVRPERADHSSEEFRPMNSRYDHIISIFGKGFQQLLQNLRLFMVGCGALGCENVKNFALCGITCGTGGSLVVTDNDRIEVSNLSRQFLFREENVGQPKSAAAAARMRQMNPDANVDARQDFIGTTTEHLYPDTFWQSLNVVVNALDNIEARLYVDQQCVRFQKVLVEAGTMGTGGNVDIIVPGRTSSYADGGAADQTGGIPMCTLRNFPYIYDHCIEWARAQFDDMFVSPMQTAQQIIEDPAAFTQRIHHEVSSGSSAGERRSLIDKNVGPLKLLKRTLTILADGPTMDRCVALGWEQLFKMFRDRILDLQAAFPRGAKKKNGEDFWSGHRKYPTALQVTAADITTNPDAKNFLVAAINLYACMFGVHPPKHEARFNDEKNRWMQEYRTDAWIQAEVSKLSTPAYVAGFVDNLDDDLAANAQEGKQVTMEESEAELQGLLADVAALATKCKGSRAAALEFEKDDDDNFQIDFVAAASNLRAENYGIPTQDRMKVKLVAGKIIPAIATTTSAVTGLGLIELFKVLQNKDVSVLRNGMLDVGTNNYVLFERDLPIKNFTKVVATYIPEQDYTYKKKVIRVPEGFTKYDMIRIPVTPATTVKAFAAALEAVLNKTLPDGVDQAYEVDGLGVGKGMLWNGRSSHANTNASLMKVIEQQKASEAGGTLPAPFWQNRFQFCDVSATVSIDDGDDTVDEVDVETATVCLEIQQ
The test is described as follows: Leishmania donovani Ubiquitin Activating Enzyme (LdE1). It counts as functional. As to conditions: 30 µM.

Test [3] concerns the target Sialic acid-binding Ig-like lectin 9 (Homo sapiens) (UniProt Q9Y336). The test can be described thus: Hs-Siglec9 ALPHAscreen SOP 20170721. The following applies: 10 µM.
The next test deals with Trypanosoma cruzi. The test can be described thus: Trypanosoma cruzi phosphomannomutase and mannose-1-phosphate guanylyltransferase assay. It is filed as functional. The following applies: 10 µM.
The target of test [4] is T2, Arginase-2, mitochondrial (Homo sapiens) (UniProt P78540).
T2 sequence (whole entry): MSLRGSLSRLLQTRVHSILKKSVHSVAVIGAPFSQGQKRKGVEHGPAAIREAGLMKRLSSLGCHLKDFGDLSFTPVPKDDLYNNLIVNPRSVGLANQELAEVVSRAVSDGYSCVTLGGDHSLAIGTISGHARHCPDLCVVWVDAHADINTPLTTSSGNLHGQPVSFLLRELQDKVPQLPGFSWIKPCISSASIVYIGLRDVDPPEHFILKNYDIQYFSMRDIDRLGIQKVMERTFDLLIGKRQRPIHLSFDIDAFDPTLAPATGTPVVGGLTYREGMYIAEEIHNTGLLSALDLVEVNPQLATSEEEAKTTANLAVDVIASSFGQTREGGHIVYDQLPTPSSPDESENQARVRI
The test is described as follows: in vitro enzyme assay to detect the production of urea directly proportional to the activity of Arginase II. Also: in the data most compounds retested in dose-response had high values. It counts as functional. As to conditions: 33.3 µM.

Test [5] has as its target T3, Proteasome subunit beta (Trypanosoma cruzi) (UniProt O96673).
T3 sequence (whole entry): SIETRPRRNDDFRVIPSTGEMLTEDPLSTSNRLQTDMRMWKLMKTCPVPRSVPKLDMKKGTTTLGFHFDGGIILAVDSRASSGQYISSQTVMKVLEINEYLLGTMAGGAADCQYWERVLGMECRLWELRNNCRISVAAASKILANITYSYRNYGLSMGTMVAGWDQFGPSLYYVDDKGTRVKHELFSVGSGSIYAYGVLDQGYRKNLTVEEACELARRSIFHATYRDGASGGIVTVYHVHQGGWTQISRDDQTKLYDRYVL
The test can be described thus: Trypanosoma cruzi proteasome chymotrypsin-like activity (TcProtChymo) assay. Also: in the data most compounds retested in dose-response had high values. As to conditions: 9.37 µM. It counts as functional.

For a further test, the species on record is Homo sapiens. The test can be described thus: To identify inhibition of the IFN signalling (Jak-Stat) pathway via expression of an eGFP reporter gene under the control of an IFN-stimulated response element (ISRE) containing MxA promoter. It counts as functional. As to conditions: 30 µM.
For test [6], the target named is T4, Tyrosyl-tRNA synthetase, putative (Trypanosoma cruzi (strain CL Brener)) (UniProt Q4DSP6).
T4 sequence (whole entry): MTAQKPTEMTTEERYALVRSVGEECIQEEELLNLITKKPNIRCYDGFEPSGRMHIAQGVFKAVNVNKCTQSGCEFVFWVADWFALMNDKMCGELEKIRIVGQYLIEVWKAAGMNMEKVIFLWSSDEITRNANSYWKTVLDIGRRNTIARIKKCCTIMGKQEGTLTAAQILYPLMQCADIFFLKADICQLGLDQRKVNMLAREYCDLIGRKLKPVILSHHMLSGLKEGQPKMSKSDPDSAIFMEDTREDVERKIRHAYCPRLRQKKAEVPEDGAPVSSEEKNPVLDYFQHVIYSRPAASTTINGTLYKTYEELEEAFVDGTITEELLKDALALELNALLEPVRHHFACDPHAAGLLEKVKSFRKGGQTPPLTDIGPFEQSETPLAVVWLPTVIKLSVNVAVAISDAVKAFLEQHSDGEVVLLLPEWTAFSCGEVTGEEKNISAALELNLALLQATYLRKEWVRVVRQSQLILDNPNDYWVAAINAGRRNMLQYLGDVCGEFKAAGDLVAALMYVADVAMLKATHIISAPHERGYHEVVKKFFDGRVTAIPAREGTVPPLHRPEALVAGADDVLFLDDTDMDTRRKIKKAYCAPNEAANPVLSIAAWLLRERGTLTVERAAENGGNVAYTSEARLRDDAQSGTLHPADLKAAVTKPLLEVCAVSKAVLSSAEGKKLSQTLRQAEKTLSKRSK
The test is described as follows: Trypanosoma cruzi tyrosyl tRNA synthetase (TcYRS) _High Tyrosine SOP. Also: in the data most compounds retested in dose-response had high values. It counts as functional. The following applies: 30 µM.

Test [7] deals with T4, Tyrosyl-tRNA synthetase, putative (Trypanosoma cruzi (strain CL Brener)). The test is described as follows: Trypanosoma cruzi tyrosyl tRNA synthetase (TcYRS) SOP. It is filed as functional. As to conditions: 30 µM.
Test [8] has as its target Chromo domain-containing protein 1 (Saccharomyces cerevisiae (strain ATCC 204508 / S288c) (Baker's yeast)) (UniProt P32657). The test is described as follows: ScCHD-1 Enzyme Inhibition Assay. Also: in the data most compounds retested in dose-response had high values. It is filed as functional. The following applies: 30 µM.

Structures are written as SMILES. For part of these data: Measured potencies and affinities stand elsewhere.

Chain of Sialic acid-binding Ig-like lectin 9 (Homo sapiens) (Q9Y336 whole entry): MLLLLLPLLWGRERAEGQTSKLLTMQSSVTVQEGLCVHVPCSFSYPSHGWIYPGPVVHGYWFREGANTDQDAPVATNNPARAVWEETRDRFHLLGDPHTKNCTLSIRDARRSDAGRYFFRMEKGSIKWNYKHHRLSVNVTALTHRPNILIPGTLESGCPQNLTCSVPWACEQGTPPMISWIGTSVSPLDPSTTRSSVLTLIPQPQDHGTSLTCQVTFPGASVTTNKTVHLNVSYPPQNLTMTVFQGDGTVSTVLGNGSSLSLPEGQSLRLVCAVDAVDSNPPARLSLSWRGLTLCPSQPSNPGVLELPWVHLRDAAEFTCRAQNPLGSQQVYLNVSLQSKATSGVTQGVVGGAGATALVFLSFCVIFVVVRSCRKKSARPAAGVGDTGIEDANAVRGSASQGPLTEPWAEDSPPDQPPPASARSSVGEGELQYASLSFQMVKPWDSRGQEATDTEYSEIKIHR
Chain of Protein translocase subunit SecA (Escherichia coli (strain K12)) (P10408 whole entry): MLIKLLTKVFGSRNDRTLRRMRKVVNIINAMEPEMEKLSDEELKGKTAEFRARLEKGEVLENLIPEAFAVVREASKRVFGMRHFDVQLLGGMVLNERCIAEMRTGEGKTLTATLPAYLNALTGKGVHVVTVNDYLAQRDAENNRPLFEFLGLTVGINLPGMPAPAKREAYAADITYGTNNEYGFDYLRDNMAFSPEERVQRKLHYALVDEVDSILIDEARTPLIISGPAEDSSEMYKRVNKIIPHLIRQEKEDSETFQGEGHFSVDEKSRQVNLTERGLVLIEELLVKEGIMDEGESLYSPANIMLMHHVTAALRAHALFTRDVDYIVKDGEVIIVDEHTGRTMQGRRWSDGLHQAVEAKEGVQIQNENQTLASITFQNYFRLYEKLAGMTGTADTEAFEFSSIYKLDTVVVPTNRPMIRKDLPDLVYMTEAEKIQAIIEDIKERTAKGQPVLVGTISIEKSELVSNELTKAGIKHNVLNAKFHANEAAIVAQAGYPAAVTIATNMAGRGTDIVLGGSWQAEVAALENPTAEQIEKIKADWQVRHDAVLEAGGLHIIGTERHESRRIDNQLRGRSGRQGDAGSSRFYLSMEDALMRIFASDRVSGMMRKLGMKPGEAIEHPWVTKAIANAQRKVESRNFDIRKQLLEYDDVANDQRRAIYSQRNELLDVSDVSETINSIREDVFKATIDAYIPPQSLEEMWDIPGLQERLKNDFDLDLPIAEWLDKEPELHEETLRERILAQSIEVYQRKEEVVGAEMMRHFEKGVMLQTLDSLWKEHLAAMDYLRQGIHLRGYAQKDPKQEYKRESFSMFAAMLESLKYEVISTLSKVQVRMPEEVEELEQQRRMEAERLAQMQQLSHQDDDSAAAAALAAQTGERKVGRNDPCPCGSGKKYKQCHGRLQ
Chain of Chromo domain-containing protein 1 (Saccharomyces cerevisiae (strain ATCC 204508 / S288c) (Baker's yeast)) (P32657 whole entry, the tested form may be a part): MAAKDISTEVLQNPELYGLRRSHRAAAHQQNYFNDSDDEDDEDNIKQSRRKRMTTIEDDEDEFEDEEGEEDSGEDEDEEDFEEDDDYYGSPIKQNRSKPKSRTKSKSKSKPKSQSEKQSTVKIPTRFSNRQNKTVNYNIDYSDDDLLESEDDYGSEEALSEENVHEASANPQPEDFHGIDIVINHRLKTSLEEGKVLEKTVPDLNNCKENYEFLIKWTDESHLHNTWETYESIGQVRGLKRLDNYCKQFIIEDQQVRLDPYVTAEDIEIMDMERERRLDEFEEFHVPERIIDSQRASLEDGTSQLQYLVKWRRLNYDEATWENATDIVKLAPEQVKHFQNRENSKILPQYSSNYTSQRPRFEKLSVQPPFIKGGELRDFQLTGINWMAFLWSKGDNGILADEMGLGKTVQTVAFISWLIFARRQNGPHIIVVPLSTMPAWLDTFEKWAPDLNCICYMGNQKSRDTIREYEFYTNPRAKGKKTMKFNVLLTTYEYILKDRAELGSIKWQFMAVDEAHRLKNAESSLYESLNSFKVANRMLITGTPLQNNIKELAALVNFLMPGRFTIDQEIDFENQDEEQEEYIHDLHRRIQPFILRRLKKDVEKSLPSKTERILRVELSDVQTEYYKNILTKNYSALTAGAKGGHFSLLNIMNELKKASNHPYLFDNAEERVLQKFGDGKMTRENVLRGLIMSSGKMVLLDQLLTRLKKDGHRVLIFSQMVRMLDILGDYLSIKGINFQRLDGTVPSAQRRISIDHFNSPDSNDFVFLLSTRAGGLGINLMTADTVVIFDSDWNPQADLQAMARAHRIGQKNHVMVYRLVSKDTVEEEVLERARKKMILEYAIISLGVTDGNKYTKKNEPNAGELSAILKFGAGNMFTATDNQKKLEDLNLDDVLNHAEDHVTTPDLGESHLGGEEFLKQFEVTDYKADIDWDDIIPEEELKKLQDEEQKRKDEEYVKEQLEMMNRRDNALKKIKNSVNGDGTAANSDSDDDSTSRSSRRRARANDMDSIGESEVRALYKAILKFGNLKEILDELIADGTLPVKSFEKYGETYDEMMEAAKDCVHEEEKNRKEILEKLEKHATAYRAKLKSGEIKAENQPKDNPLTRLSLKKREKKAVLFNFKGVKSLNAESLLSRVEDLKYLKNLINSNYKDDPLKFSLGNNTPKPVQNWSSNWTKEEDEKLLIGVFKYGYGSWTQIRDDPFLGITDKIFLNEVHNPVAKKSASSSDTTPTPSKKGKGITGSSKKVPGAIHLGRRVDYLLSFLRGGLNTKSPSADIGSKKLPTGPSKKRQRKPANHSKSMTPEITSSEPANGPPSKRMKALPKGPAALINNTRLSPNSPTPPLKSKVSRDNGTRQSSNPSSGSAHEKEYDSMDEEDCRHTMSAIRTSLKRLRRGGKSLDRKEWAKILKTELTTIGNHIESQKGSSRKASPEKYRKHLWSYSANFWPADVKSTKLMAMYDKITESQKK

`Cn1cc(CC(=O)N2CCC(Nc3cccnn3)CC2)c2ccccc21`: the Percent Effect in [1] is -3.59%; in test [2], 18.2%; in test [3], 3.22%; in the test with Trypanosoma cruzi, 3.73%; in test [4], -7.99%; in test [5] it was 5.96%. The Percent Effect in the test listed under Homo sapiens is 4.59%; in test [6], 7.84%; in test [7] it was 32.9%; in test [8], -10.9%.

With `CCC1=N[C@@]2(CC[C@@H]3CN(C(=O)NCc4ccccc4)C[C@@H]32)C(=O)N1`, the Percent Effect in test [1] is -4.85%; in test [2] it was 3.9%; in [3], -3.04%; in the test on Trypanosoma cruzi, 1.66%; in test [4], -4.86%; in test [5], 4.33%. The Percent Effect in the test listed under Homo sapiens is -16.6%; in test [6] it was 5.79%; in test [7], 5.13%; in test [8], -0.556%.

For `COCCN(C)C[C@@H]1CCC[C@@H]2CN(c3cc(OC)ncn3)C[C@@H]21`, the Percent Effect in [1] is -6.04%; in test [2], 3.9%; in test [3], -3.68%; in the test on Trypanosoma cruzi, -1.27%; in test [4], -5.26%; in test [5], 13.9%. For the same molecule, the Percent Effect stood at 11.6% in the test listed under Homo sapiens, 7.89% in [6], 7.69% in test [7] and 0.558% in test [8].

Consider `O=C(Cc1cn2ccsc2n1)N1CCCC(n2cncn2)C1` (stereo not given), for which the Percent Effect in test [1] is -3.72%; in test [2], 12.8%; in test [3], -3.95%; in the test on Trypanosoma cruzi, -4.22%; in test [4] it was -5.74%; in test [5], 13.9%. For the same molecule, the Percent Effect in the test filed under Homo sapiens was 31.1%; in test [6] it was 4.31%; in test [7], 13.2%; in [8] it was -5.26%.

For `CN1CC(=O)N(c2ccsc2)CC12CCN(C(=O)c1ccccc1)C2` (stereo not given), the Percent Effect was -4.65% in [1]; 11.7% in [2]; -6.87% in [3]; -3.99% in the test on Trypanosoma cruzi; 3.64% in test [4]; 12.6% in test [5]. For the same molecule, the Percent Effect in the test filed under Homo sapiens was -10.9%; in test [6], 5.79%; in [7], 7.69%; in test [8], 1.01%.

With `CN(C)[C@@H]1CN(Cc2ccoc2)C[C@@H]2CCCO[C@@H]21`, the Percent Effect is 0.454% in test [1]; -11.7% in [2]; 0.192% in test [3]; -1.46% in the test with Trypanosoma cruzi; -1.62% in test [4]; 5.74% in test [5]. Further, the Percent Effect was -2.15% in the test filed under Homo sapiens, 0.526% in test [6], -2.56% in test [7] and -1.39% in test [8].

For `COCCC(=O)N1CCn2c(COCC3CC3)cnc2C1C` (stereo not given), the Percent Effect in test [1] was -9.04%; in test [2], 1.3%; in test [3], 6.82%; in the test on Trypanosoma cruzi it was -3.6%; in test [4] it was -3.24%; in test [5] it was 4.33%. Besides, the Percent Effect in the test listed under Homo sapiens is -4.92%; in [6] it was 0.526%; in test [7], 5.13%; in [8], -2.88%.

On to `Cc1nc(COc2ccc(CNCC3CN(C)CCO3)cc2)cs1` (stereo not given), for which the Percent Effect is -3.51% in [1]; 2.6% in [2]; 0.562% in [3]; -3.73% in the test on Trypanosoma cruzi; 3.07% in test [4]; 3.16% in [5]. For the same molecule, the Percent Effect in the test filed under Homo sapiens is 18.8%; in test [6], -0.98%; in [7], -2.35%; in test [8], -1.69%.

In the case of `COc1ccc(C2CC(=O)Nc3c2nc2n3CCCC2)cc1O` (stereo not given), the Percent Effect in test [1] was -3.09%; in test [2], 2.7%; in test [3] it was 6.46%; with Trypanosoma cruzi, -2.04%; in test [4] it was 7.34%; in test [5], 22.6%. In addition, the Percent Effect in the test listed under Homo sapiens is 23.4%; in [6] it was 1.6%; in test [7], 14.6%; in test [8], -3.18%.

Turning to `Cc1cccc(-c2noc(CN3CCc4nn(C)c(=O)cc4C3)n2)c1`, the Percent Effect in test [1] was -3.9%; in test [2], 16%; in test [3], 1.97%; with Trypanosoma cruzi, -0.201%; in test [4], 3.55%; in test [5], 0.424%. The Percent Effect in the test listed under Homo sapiens was 14.8%; in test [6] it was -5.79%; in test [7], -15.4%; in [8], 4.01%.

As to `Cc1nccn1Cc1nnc(C2CCCN(Cc3cccnc3)C2)n1C` (stereo not given), the Percent Effect in [1] is -4.77%; in test [2], 16.2%; in test [3], 4.69%; in the test on Trypanosoma cruzi it was 5.53%; in test [4] it was -6.64%; in [5], 12.3%. The Percent Effect in the test listed under Homo sapiens was 5.04%; in test [6] it was 9.04%; in test [7], 14.6%; in test [8], -2.63%.

With `CS(=O)(=O)Cc1cccc(C(=O)N2CCCC(n3cccn3)C2)c1` (stereo not given), the Percent Effect in [1] is -3.02%; in test [2], 2.56%; in test [3], -5.84%; in the test on Trypanosoma cruzi, -5.92%; in test [4], -1.23%; in test [5], 4.69%. Moreover, the Percent Effect in the test listed under Homo sapiens was 24.6%; in test [6], 2.39%; in [7] it was 1.21%; in test [8] it was -5.08%.
